Data from PubChem BioAssay AID894 (National Center for Advancing Translational Sciences (NCATS), 2007).
Where “and” joins values, the source holds several entries; their conditions need not be identical. Equal values may be shown once. The campaign covered roughly 150,000 compounds. About 6,500 (4.3%) were called active. Another 12% or so got no clear call; they are omitted. Only a selection was taken, and actives are over-represented in it overall. Where a structure was tested more than once in an assay, its records may differ in their call. A number with no mark means an inactive call. Calls come from the whole dose curve; as a rule, active = well fitted inhibition curve with a large enough effect (not every such curve was filed as active); inconclusive = small, poorly fitted or top-dose-only effect, or another doubt; inactive = no such curve, though single readings can be large or run the other way.

Target: 15-hydroxyprostaglandin dehydrogenase [NAD(+)] (Homo sapiens) (UniProt P15428)
Sequence (P15428 whole entry, looked up): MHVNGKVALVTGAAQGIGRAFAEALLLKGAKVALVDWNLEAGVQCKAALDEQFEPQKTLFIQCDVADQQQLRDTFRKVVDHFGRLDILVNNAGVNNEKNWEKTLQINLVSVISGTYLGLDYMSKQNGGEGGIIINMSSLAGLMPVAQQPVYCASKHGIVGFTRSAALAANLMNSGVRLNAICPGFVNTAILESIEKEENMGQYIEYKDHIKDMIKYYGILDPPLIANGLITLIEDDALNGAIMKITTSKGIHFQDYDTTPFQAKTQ
Test: qHTS Assay for Inhibitors of HPGD (15-Hydroxyprostaglandin Dehydrogenase)
Details: purified HPGD, NADH fluorescence kinetic, PGE2 substrate; activity change, negative = inhibition: hits give low values
From the text: Human 15-Hydroxyprostaglandin dehydrogenase (HPGD) catalyzes the inactivation of prostaglandin E2, and plays a major role in cancer biology by antagonizing the oncogenic potential of cyclooxygenase type 2 (COX2). Assays are available, based on absorbance/fluorescence increase of NADH with the substrate 15-OH prostaglandin E2. References 1. Myung SJ, Rerko RM, Yan M, Platzer P, Guda K, Dotson A, Lawrence E, Dannenberg AJ, Lovgren AK, Luo G, Pretlow TP, Newman RA, Willis J, Dawson D, Markowitz SD. 15-Hydroxyprostaglandin dehydrogenase is an in vivo suppressor of colon tumorigenesis. […] 2. Yan M, Rerko RM, Platzer P, Dawson D, Willis J, Tong M, Lawrence E, Lutterbaugh J, Lu S, Willson JK, Luo G, Hensold J, Tai HH, Wilson K, Markowitz SD. 15-Hydroxyprostaglandin dehydrogenase, a COX-2 oncogene antagonist, is a TGF-beta-induced suppressor of human gastrointestinal cancers. Proc Natl Acad Sci U S A. 2004 Dec 14;101(50):17468-73. 3. Yang L, Amann JM, Kikuchi T, Porta R, Guix M, Gonzalez A, Park KH, Billheimer D, Arteaga CL, Tai HH, Dubois R, Carbone DP, Johnson DH. Inhibition of Epidermal Growth Factor Receptor Signaling Elevates 15-Hydroxyprostaglandin Dehydrogenase in Non-Small-Cell Lung Cancer. Cancer Res. 2007 Jun 15;67(12):5587-5593. Inhibition of HPGD activity was screened by utilizing prostaglandin as an electron donor and NAD+ as an electron acceptor/cofactor. An increase in the fluorescence intensity due to conversion of NAD+ to NADH was used to measure the enzyme activity. NIH Chemical Genomics Center [NCGC] Structural Genomics Consortium [SGC]
Buffer: 50 mM Tris-HCl, 0.01% Tween 20, pH 8. Enzyme Buffer: 50 mM Tris-HCl, 0.5 mM NAD+ and 0.01% Tween 20, pH 8. Reagents/Controls: Buffer in columns 3 and 4 as negative control (no enzyme). Substrate/cofactor solution: 1 mM NAD+ and 30 uM prostaglandin (Sigma, prostaglandin E2, # P5640) final concentrations dispensed throughout the plate. Enzyme: 20 nM HPGD final concentration in columns 1, 2, 5-48. Column 1 and 2 is neutral (100% activity). A titration of control inhibitor GW5074 (G6416 Sigma-Aldrich, St. Louis, MO) top concentration 10 mM in DMSO, then 1:2 dilution for a total of 16 concentrations in duplicate) was pin-transferred into column 2. Assay Steps: Three uL of enzyme were dispensed to 1536-well Greiner black solid bottom plates. Compounds and control inhibitor (23 nL) were transferred via Kalypsys PinTool. The plates were incubated for 15 min at room temperature, and then 1 uL of substrate/cofactor solution was added to start the reaction. The plates were immediately transferred to and read 5 times every 30 seconds on ViewLux High-throughput CCD imager (Perkin-Elmer) using 360 nm excitation and 450 nm emission fluorescence protocol. The fluorescence intensity difference between the last and the first time points was used to compute reaction progress.
% is set by controls: 0 for no effect and ±100 for the full control effect; potency is the fitted concentration of half-maximal effect.

Compound | activity change, negative = inhibition | Potency
CSc1ccccc1NC(=O)Cc1ccc(Br)cc1 | -10.6% | –
CCOc1ccc(-n2c(N)c(C(=O)NCC3CCCO3)sc2=S)cc1 (stereo not drawn) | – | 8.91 µM (active)
Cc1n[nH]c(=S)n1/N=C/c1ccc(Br)o1 | -10% | –
CCCSc1nc2c(c(=O)n(C)c(=O)n2C)n1Cc1ccc(C)cc1 | -7.96% | –
CC(C)CNC(=O)CC(NCC(C)C)C(=O)O (stereo not drawn) | -6.89% | –
O=C(NCc1ccccc1Cl)C1CCC(CNc2c(N3CCCCC3)c(=O)c2=O)CC1 (stereo not drawn) | – | 12.6 µM (active)
O=C1c2cccc3cc(Br)cc(c23)C(=O)N1Nc1ccccc1 | -5.3% | –
COCCn1c(=S)[nH]c2cc(C(=O)NCCc3ccc(OC)c(OC)c3)ccc2c1=O | -4.68% | –
COc1ccc(NS(=O)(=O)c2ccc(NC(=O)C(C)(C(F)(F)F)C(F)(F)F)cc2)nn1 | -19.1% | –
COc1ccc(-c2nc(CS(=O)CC(=O)N3CCc4ccccc4C3)c(C)o2)cc1 (stereo not drawn) | -23.2% | –
COc1ccccc1C1SCCN1C(=O)c1ccc([N+](=O)[O-])cc1 (stereo not drawn) | -2.04% | –
COCCn1c(=O)[nH]c(=O)c2cc(C(=O)c3cc(OC)ccc3O)cnc21 | – | 25.1 µM (active)
CCN(CC)S(=O)(=O)c1cc([N+](=O)[O-])ccc1N=Nc1c(O)n(C)c2ccccc12 | -5.63% | –
O=C(NCC1CCCO1)c1ccc2ccccc2n1 (stereo not drawn) | -27.3% | –
CCc1nnc(NC(=O)CCN(c2ccc(C)cc2)S(=O)(=O)c2ccccc2)s1 | -10.2% | –
CCOC(=O)C1CCN(c2ccc(C(=O)O)cc2[N+](=O)[O-])CC1 | -3.84% | –
CN(c1ccccc1)S(=O)(=O)c1ccc(Cl)c(C(=O)NCCc2c[nH]c3ccccc23)c1 | -0.557% | –
Cc1nn(-c2ccccc2)c2sc(C(=O)N(Cc3ccco3)C(C)C(=O)NC(C)(C)C)cc12 (stereo not drawn) | -12.4% | –
Cc1cc2cc(CNC(=O)c3cccs3)ccc2[nH]1 | – | 7.08 µM (active)
CCn1c(COc2ccc(OC)cc2)nnc1SCC(=O)Nc1cc(OC)ccc1OC | 1.56% | –
CCS(=O)(=O)n1nc(-c2ccccc2)nc1SCc1ccccc1 | – | 14.1 µM (active)
CCOc1ccc(C(=O)NC(C(=O)NCc2ccccn2)C(C)C)cc1 (stereo not drawn) | -8.11% | –
Cc1ccc(-c2cc(=O)c3ccc(Cl)cc3[nH]2)cc1 | -2.76% | –
CC(C)Nc1nnc(SCC(=O)c2c[nH]c3ccccc23)s1 | -16.2% | –

Compound | activity change, negative = inhibition | Potency
COc1cc2c(cc1OC)C(Nc1ccc(S(N)(=O)=O)cc1)=NC(C)(C)C2 | -7.98% | –
Clc1ccc(C2=CSC3=Nc4cccc5cccc(c45)N23)cc1 | – | 7.94 µM (active)
COc1cccc(C(=O)Nc2cc3c(cc2Br)OCCCO3)c1 | -9.03% | –
COC(=O)C1(C(C)=O)CC2=CC[C@H]3C(=O)N(c4ccccc4)C(=O)[C@H]3[C@@H]2Cc2ccccc2[C@@H]1C[N+](=O)[O-] (stereo partly drawn) | -2.53% and -4.27% | –
Cc1ccc(-n2c(C)cc(C(=O)CSc3nnc4ccccn34)c2C)cc1 | -16.1% | –
CCOC(=O)c1cc2n(c1C)-c1ccccc1C2=O | -17.5% | –
COc1ccc(NC(=S)NCC2CCN(c3ccc(OC)cc3)C2)cc1 (stereo not drawn) | -3.49% | –
Oc1c(Cl)cc(Cl)c(Cl)c1Cc1c(O)c(Cl)cc(Cl)c1Cl | -15.8% and -6.53% | 35.5 µM (active)
CCOc1ccc(C(=O)Nc2nccs2)cc1[N+](=O)[O-] | -16.3% | –
O=C(c1ccc2c(c1)OCO2)N1CCNc2ccccc2C1 | – | 25.1 µM (active)
O=C(NCCc1ccccc1)c1ccc(OCCOc2ccccc2)cc1 | -14.9% | –
CC(C)OC(=O)c1cc(NC(=O)C2C3CCC(O3)C2C(=O)O)cc(C(=O)OC(C)C)c1 (stereo not drawn) | -13.2% | –
CC(NC(=O)c1ccc(Cl)cc1)C(=O)N1CCCCC1 (stereo not drawn) | -4.27% | –
Cc1nn(C)cc1/C=C1\CCC/C(=C\c2cn(C)nc2C)C1=O | -27.5% | –
CSc1ccc(CCNC(=O)C2CCN(c3nnc(-n4cccc4)s3)CC2)cc1 | 2.14% | –
C=CCNC(=S)NNC(=O)COc1c(Cl)cc(Cl)cc1Cl | -21.2% | –
Cc1ccc(C(=O)NC2CCN(C(=O)N3CCOCC3)CC2)cc1 | -4.3% | –
c1ccc(Nc2n[nH]nc2-c2ccccc2)cc1 | – | 14.1 µM (active)
O=C(NCCOc1ccccc1Cl)C(=O)Nc1ccccc1 | -2.3% | –
Cc1nn(Cc2ccc(F)cc2)c(C)c1NC(=O)c1cccnc1Cl | -10.3% | –
Cc1nnc(SCC(=O)N2CCc3ccccc3C2)s1 | -6.45% | –
CCOc1ccc(/C=N/NC(N)=S)cc1 | -6.57% | –
COCCOC(=O)c1c(C)oc2cc(Br)c(OCC(N)=O)cc12 | -7.04% | –
